The source made the active and inactive calls. How the source made its calls: active means hit-call score of the fitted dose curve at least 0.9, where 1 is the maximum; inactive means score below 0.9.

For 13 molecules, outcome and AC50 results are on record in PubChem BioAssay (EPA / NIEHS).

Holding throughout (conditions): mRNA level, 48 h; actives raise or lower the signal
Read-out in assay [1]: Hypoxia-inducible factor 1-alpha (Homo sapiens) (UniProt Q16665)
In words: LTEA_HepaRG_HIF1A: Life Technologies and Expression Analysis (LTEA) Assay for Hypoxia-inducible factor 1 (HIF1A) Trancription factor using HepaRG (AID 2283503).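 Further: HIF1A transcript by TaqMan qRT-PCR normalized to ACTB GAPDH and POLR2A.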 The method in brief:
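HepaRG, 48 h exposure, 8-pt half-log series from 100 uM, 0.5% DMSO vehicle, duplicates. Readout: HIF1A transcript by qRT-PCR (Fluidigm array), housekeeping-normalised. Bidirectional curve fit vs DMSO baseline.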

Read-out in assay [2]: 3-Hydroxy-3-Methylglutaryl-CoA Synthase 2 (HMGCS2), HMGCS2 (gene 3158)
Description: LTEA_HepaRG_HMGCS2: Life Technologies and Expression Analysis (LTEA) Assay for 3-Hydroxy-3-Methylglutaryl-CoA Synthase 2 (HMGCS2) using HepaRG (AID 2283504). Summed up: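 qRT-PCR read-out of HMGCS2 transcript, normalised to three housekeeping genes, in HepaRG cells after 48 h chemical exposure. Eight-point curves from 100 uM, half-log dilutions, 0.5% DMSO vehicle; gain or loss fitted relative to DMSO baseline.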

Read-out in a further assay: HGF (gene 3082)
Description: LTEA_HepaRG_HGF: Life Technologies and Expression Analysis (LTEA) Assay for Hepatocyte Growth Facto (HGF) using HepaRG (AID 2283505). The method in brief: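 HepaRG, 48 h dosing, 8-pt half-log series from 100 uM in 0.5% DMSO, duplicates. Readout: TaqMan qRT-PCR of HGF mRNA, housekeeping-normalized; bidirectional curve fit vs DMSO baseline.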

Read-out in assay [3]: Insulin Like Growth Factor 1 (IGF1), IGF1 (gene 3479)
In words: LTEA_HepaRG_IGF1: Life Technologies and Expression Analysis (LTEA) Assay for Insulin Like Growth Factor 1 (IGF1) using HepaRG (AID 2283506). The method in brief:
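Using human HepaRG liver cells, IGF1 transcript induction or suppression is measured 48 h after dosing across eight concentrations capped at 100 uM. Values derive from bidirectional concentration-response fitting with DMSO as baseline.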

Read-out in assay [4]: Intercellular Adhesion Molecule 1 (ICAM1), ICAM1 (gene 3383)
In words: LTEA_HepaRG_ICAM1: Life Technologies and Expression Analysis (LTEA) Assay for Intercellular Adhesion Molecule 1 (ICAM1) using HepaRG (AID 2283507). The method in brief:
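HepaRG, 48 h exposure, 8-pt half-log series from 100 uM, 0.5% DMSO vehicle, duplicates. Readout: TaqMan qRT-PCR mRNA, housekeeping-normalized (ACTB/GAPDH/POLR2A). Bidirectional curve fit vs DMSO baseline.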

Read-out in assay [5]: Insulin-like growth factor-binding protein 1 (IGFBP1), IGFBP1 (gene 3484)
In words: LTEA_HepaRG_IGFBP1: Life Technologies and Expression Analysis (LTEA) Assay for Insulin-like growth factor-binding protein 1 (IGFBP1) using HepaRG (AID 2283508). The method in brief: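 qRT-PCR mRNA read-out (TaqMan, Fluidigm array), normalised to three housekeeping genes; HepaRG cells, 48 h exposure, 8-pt half-log series from 100 uM, 0.5% DMSO vehicle; bidirectional curve fit vs DMSO baseline.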

Read-out in assay [6]: Interleukin 6 (IL6), IL6 (gene 3569)
In words: LTEA_HepaRG_IL6: Life Technologies and Expression Analysis (LTEA) Assay for Interleukin 6 (IL6) using HepaRG (AID 2283509). The method in brief: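 HepaRG cells exposed in duplicate for 48 h to eight half-log concentrations, top 100 uM, in 0.5% DMSO serum-free induction medium. mRNA measured by qRT-PCR, normalized to ACTB, GAPDH and POLR2A. Bidirectional fit versus DMSO.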

Read-out in assay [7]: Interleukin 6 Receptor (IL6R), IL6R (gene 3570)
In words: LTEA_HepaRG_IL6R: Life Technologies and Expression Analysis (LTEA) Assay for Interleukin 6 Receptor (IL6R) using HepaRG (AID 2283510).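 On AC50: differentiated human HepaRG liver cells in serum-free induction medium.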 The method in brief:
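Concentration-response in human liver HepaRG cells: eight concentrations from 100 uM downward by half-logs, 48 h exposure, 0.5% DMSO vehicle. IL6R mRNA change measured by qRT-PCR and fitted in both directions relative to vehicle.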

Read-out in assay [8]: Potassium channel subfamily K member 1 (KCNK1), KCNK1 (gene 3775)
Description: LTEA_HepaRG_KCNK1: Life Technologies and Expression Analysis (LTEA) Assay for Potassium channel subfamily K member 1 (KCNK1) using HepaRG (AID 2283511). The method in brief:
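Differentiated HepaRG cells, 48 h exposure in serum-free induction medium with 0.5% DMSO; 8 concentrations, half-log from 100 uM, duplicate. KCNK1 mRNA by qRT-PCR, normalized to ACTB, GAPDH, POLR2A; bidirectional fit vs DMSO.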

Read-out in assay [9]: Keratin 19 (KRT19), KRT19 (gene 3880)
Description: LTEA_HepaRG_KRT19: Life Technologies and Expression Analysis (LTEA) Assay for Keratin 19 (KRT19) using HepaRG (AID 2283512). Summed up: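 HepaRG, 48 h chemical exposure, 8-pt half-log CRC from 100 uM, 0.5% DMSO vehicle, duplicates. Readout: TaqMan qRT-PCR of KRT19 mRNA, housekeeping-normalized (ACTB/GAPDH/POLR2A). Bidirectional fit vs DMSO baseline.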

Chain of Hypoxia-inducible factor 1-alpha (Homo sapiens) (Q16665 whole entry, looked up): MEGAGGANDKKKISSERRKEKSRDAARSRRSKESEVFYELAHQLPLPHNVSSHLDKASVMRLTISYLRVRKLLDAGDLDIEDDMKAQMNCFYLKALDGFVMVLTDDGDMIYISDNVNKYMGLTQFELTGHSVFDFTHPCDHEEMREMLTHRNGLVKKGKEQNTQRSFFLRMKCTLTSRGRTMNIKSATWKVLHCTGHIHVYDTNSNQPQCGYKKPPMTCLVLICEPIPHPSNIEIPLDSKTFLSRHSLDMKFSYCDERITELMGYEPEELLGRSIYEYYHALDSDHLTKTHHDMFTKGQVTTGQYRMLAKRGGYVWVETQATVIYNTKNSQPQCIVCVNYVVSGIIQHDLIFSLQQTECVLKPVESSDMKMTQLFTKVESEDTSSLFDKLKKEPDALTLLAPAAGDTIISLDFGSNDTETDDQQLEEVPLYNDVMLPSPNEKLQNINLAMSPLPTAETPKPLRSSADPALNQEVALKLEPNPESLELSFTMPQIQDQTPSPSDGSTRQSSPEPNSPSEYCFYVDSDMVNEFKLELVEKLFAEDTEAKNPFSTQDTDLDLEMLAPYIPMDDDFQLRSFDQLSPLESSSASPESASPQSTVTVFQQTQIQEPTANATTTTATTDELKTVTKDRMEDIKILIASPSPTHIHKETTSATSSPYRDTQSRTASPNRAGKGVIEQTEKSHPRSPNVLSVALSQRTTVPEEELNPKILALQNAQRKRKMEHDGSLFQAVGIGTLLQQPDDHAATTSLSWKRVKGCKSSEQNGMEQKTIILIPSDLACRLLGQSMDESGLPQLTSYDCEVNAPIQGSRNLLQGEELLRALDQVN

Take `OCCCl`: the molecule was called inactive (in [1]; in assay [2]; with HGF (gene 3082); in [3]; in assay [4]; in [5]). In addition, the result in assay [6], in assay [7], in [8] and in assay [9] was inactive.

Take `CC(C)(C)OOC(=O)c1ccccc1`: the molecule was classed as inactive (in assay [1]; in assay [2]; with HGF (gene 3082); in assay [3]; in [4]; in assay [5]). The result in assay [6], in assay [7], in [8] and in assay [9] was inactive.

`ClC1=C(Cl)[C@]2(Cl)[C@H]3[C@H]([C@@H]4C=C[C@H]3C4)[C@@]1(Cl)C2(Cl)Cl`: the call (in [1]; in assay [2]; with HGF (gene 3082); in assay [3]; in [4]; in assay [5]) was inactive. The outcome in assay [6], in assay [7], in assay [8] and in assay [9] was inactive.

In the case of `CCCCCCCCn1sccc1=O`, the outcome in [1], in assay [3], in assay [4], in [5], in [6] and in assay [8] was inactive. Also, the call in assay [9] was inactive. In addition, the results for the concentration at half-maximal activity (AC50) (in assay [2]; in the assay with HGF (gene 3082); in [7]) were 84.8 µM (active), 81.3 µM (active) and 99.3 µM (active), respectively.

Consider `CCOC(=O)[C@]1(c2ccccc2)Oc2ccccc2[C@@H]1N`, for which the AC50 in assay [1] is 82.2 µM (active); in assay [2] it was 77.3 µM (active); in assay [3], 80.2 µM (active); in [5] it was 91.6 µM (active); in assay [6], 84.8 µM (active). The molecule was called inactive (with HGF (gene 3082); in assay [4]; in assay [7]; in assay [8]; in assay [9]).

Turning to `Brc1ccc(Oc2ccccc2)cc1`, the outcome (in assay [1]; in assay [2]; with HGF (gene 3082); in [3]; in assay [4]; in assay [5]) was inactive. Besides, the result in assay [6], in assay [7], in [8] and in assay [9] was inactive.

In the case of `Oc1ccc2ccc3cccc4ccc1c2c34`, the call (in assay [1]; in assay [2]; with HGF (gene 3082); in [3]; in assay [4]; in assay [5]) was inactive. Also, the call in assay [6], in [7] and in [8] was inactive. In assay [9], the half-maximal activity concentration (AC50) is 8.53 µM (active).

Take `O=C1CCCO1`: the call (in assay [1]; with HGF (gene 3082); in [3]; in [4]; in assay [5]; in assay [6]) was inactive. Moreover, the molecule was called inactive in [7], in assay [8] and in [9]. In addition, the AC50 in assay [2] is 50 µM (active).

On to `Clc1ccc(C(c2ccc(Cl)cc2)C(Cl)(Cl)Cl)cc1`, for which the call (in assay [1]; in [2]; with HGF (gene 3082); in assay [4]; in assay [5]; in assay [6]) was inactive. Further, the call in assay [7], in assay [8] and in [9] was inactive. The concentration at half-maximal activity (AC50) in assay [3] is 50 µM (active).

For the molecule `CCNS(=O)(=O)C(F)(F)C(F)(F)C(F)(F)C(F)(F)C(F)(F)C(F)(F)C(F)(F)C(F)(F)F`, the molecule was called inactive (in assay [1]; in assay [2]; in the assay with HGF (gene 3082); in [4]; in [5]; in assay [6]). Moreover, the call in assay [7] and in [8] was inactive. Moreover, the concentration at half-maximal activity (AC50) in assay [3] and in assay [9] was 48.2 µM (active) each time.

For `COC(=O)c1ccccc1N`, the call (in assay [1]; in assay [2]; with HGF (gene 3082); in assay [3]; in [4]; in assay [5]) was inactive. The result in assay [6], in assay [7], in [8] and in [9] was inactive.

Consider `Clc1ccc(Cl)c(Cl)c1`, for which the molecule was called inactive (in assay [1]; in the assay with HGF (gene 3082); in assay [3]; in assay [4]; in assay [5]; in assay [6]). Also, the outcome in [7], in assay [8] and in [9] was inactive. Further, the half-maximal activity concentration (AC50) in assay [2] is 50 µM (active).

Turning to `Oc1ccccc1Cl`, the molecule was classed as inactive (in [1]; in [2]; in the assay with HGF (gene 3082); in assay [3]; in assay [4]; in assay [5]). Further, the molecule was called inactive in assay [6], in [7], in assay [8] and in assay [9].
